# Screening data deposited in PubChem BioAssay by The Scripps Research Institute Molecular Screening Center.
# Most compounds without a hit are left out; they make up all but 4.8% or so of the library.
# DAX1 inh-1: DAX1 (NR0B1) inhibitors, primary screen, cell-based, HEK293, Gal4-DAX1, luciferase luminescence | HEK293 Gal4-DAX1 luciferase reporter | AID 504766, 2011 | 340,000 tested, 0.99% active | inhibition, % at 6.75 µM | Nuclear receptor subfamily 0 group B member 1 (Homo sapiens), P51843;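 active means inhibition above the mean over all tested compounds plus 3 SD, cut at about 4.2% in these data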;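 further: inhibition shows as a rise in luminescence from relieved DAX1 repression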
# Target sequence (P51843 207-470 limits assumed): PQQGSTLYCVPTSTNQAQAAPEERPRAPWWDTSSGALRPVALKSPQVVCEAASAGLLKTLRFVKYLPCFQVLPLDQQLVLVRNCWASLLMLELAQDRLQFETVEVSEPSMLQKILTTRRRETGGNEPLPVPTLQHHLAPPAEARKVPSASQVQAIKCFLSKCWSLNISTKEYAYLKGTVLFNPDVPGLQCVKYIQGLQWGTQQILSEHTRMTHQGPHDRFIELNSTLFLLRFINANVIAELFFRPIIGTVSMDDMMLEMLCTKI
# DAX1 inh-2: DAX1 (NR0B1) inhibitors on StAR promoter, primary screen, cell-based, luminescence, SF-1 (NR5A1), full-length DAX-1; HEK293T StAR-luciferase reporter, SF-1/DAX-1 repression relief; inhibition, % at 6.8 µM; 370,000 tested, 1.1% active; AID 652010, 2013;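 active means inhibition above the mean over all tested compounds plus 3 SD, cut at about 3.6% in these data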;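 further: higher inhibition means more luminescence from relief of DAX-1 repression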
# hgDAF-12 ag: H. glycines DAF-12 receptor agonists, primary screen, cell-based, luminescence, HEK293, GAL4 fusion, UAS-luciferase; Nuclear hormone receptor DAF-12 (Heterodera glycines), GAL4 fusion; HEK293 GAL4-hgDAF12 UAS-luciferase reporter, agonist luminescence; normalized to butyrate control; activation, % at 6.8 µM; 370,000 tested, 1.8% active; AID 687014, 2013;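 active means activation above a cutoff set at the mean of all screened compounds plus 3 SD, cut at about 10% in these data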
# SMARCA2 act: SMARCA2 (BRM) function activators, primary screen, cell-based, luminescence, high throughput | MG213 cells, MMTV-luciferase reporter, dexamethasone, overnight | activation, % at 9.1 µM | 370,000 tested, 1% active | AID 652017, 2013; in the data active means activation above about 7.8%
# ssDAF12 agonist: S. stercoralis DAF-12 nuclear receptor activators, primary screen, cell-based, luminescence, HEK293, GRIP1 co-expression, lit1-tk-luc. Nuclear hormone receptor DAF-12 (Strongyloides stercoralis). 370,000 tested, 1% active. HEK293 ssDAF-12/GRIP1 lit1-tk-luc reporter; % of 3 µM dafachronic acid response. activation, % at 6.8 µM;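 active means activation above the mean over all tested compounds plus 3 SD, cut at about 0.9% in these data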
# hcDAF12 agonist: H. contortus DAF-12 nuclear receptor activators, primary screen, cell-based, luminescence, HEK293, lit1-tk-luc reporter. AID 652067, 2013. HEK293 hcDAF-12 lit1-tk-luc reporter; 0% DMSO, 100% Δ7-dafachronic acid. 370,000 tested, 1.4% active. activation, % at 6.8 µM;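 active means activation above the mean of all tested compounds plus 3 SD, cut at about 5.5% in these data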
# Hits are given with their value; 0 = inactive; - = no result given.
SMILES,DAX1 inh-1,DAX1 inh-2,hgDAF-12 ag,SMARCA2 act,ssDAF12 agonist,hcDAF12 agonist
COc1cc(CNc2ccc3c(c2)CCC3)cc(OC)c1O,0,0,0,0,0,0
CC(=O)Nc1ccc(Nc2cc(C)nc3c(-c4ccc(Cl)cc4)c(C)nn23)cc1,0,0,0,7.9,0,0
CCC(CC)NC(=O)CO/N=C/c1ccc(Cl)cc1Cl,0,0,0,7.9,0,0
COc1cc(C(=O)N=c2sc3ccccc3n2C)cc(OC)c1OC,0,0,0,0,0,0
COc1ccc(-n2ncc3c(NCCCN4CCOCC4)ncnc32)cc1,0,0,0,0,0,0
CC(O)c1ccc(-n2cnnn2)cc1 (centres undefined),0,0,0,0,0,0
CCOC(=O)c1cnc(SCC(=O)c2ccc(C)cc2)nc1N,0,0,0,0,0,0
CN(Cc1ccccc1)C(=C(Cl)Cl)/C(=C1/NCCN1C)[N+](=O)[O-],5.4,0,0,0,0,0
COc1ccc(-c2cnc3c(NC=O)cc(-c4ccoc4)cn23)cc1OC,-,0,0,0,0,0
COc1cccc(CN2CCC(C(=O)N3CCN(Cc4ccc5c(c4)OCO5)CC3)CC2)c1OC,0,0,0,0,0,0
S=C(Nc1ccc2c(c1)OCO2)NC1CCN(Cc2ccccc2)CC1,4.7,0,0,0,0,0
CCN1CCN(c2ccc(S(=O)(=O)N3CCCCC3)cc2NC(=O)c2ccc(F)cc2)CC1,0,0,0,0,0,0
CCOC(=O)Cn1nc(NC(=O)c2cc(OC)cc(OC)c2)cc1C,0,0,0,0,0,0
Cc1ccc(C(=O)CNc2ccc(C)c(Cl)c2)cc1,0,0,0,0,0,0
O=C(NC1CCCCC1)N1CCc2ccccc2C1,0,0,13,0,0,0
Cc1ccc(-c2nc3sc(C#N)c(N)n3c(=O)c2C#N)cc1,4.8,0,0,0,0,0
CCN(CC)C(=O)c1ccc2c(c1)N(Cc1ccccc1)C(=O)CS2=O (centres undefined),4.7,0,0,0,0,0
CCC(C(=O)Nc1ccccn1)c1ccccc1 (centres undefined),0,0,0,0,0,0
NC(CCc1ccccc1)c1csc(Nc2nccc(C(F)(F)F)n2)n1 (centres undefined),-,0,0,0,0,0
COc1ccccc1NC(=O)Cn1nnc(-c2ccccc2NC(=O)c2cc3ccccc3oc2=O)n1,0,0,0,0,0,14
O=C(CCCc1cccs1)Nc1nc2c(s1)CCCC2,0,0,0,0,1.0,0
CC(C)(C)CC(=O)Nc1cccc(-c2cn3cccnc3n2)c1,0,0,11,0,0,0
O=C(COc1ccccc1)Nc1cccc2nsnc12,0,0,0,0,0,0
CC1OC(OCC2OC(Oc3c(-c4ccc(O)cc4)oc4cc(O)cc(O)c4c3=O)C(O)C(O)C2O)C(O)C(O)C1O (centres undefined),0,0,0,0,0,0
Oc1ccc(-c2[nH]ncc2-c2ccc(Br)cc2)c(O)c1,6.4,0,0,0,0,0
SMILES,DAX1 inh-1,DAX1 inh-2,hgDAF-12 ag,SMARCA2 act,ssDAF12 agonist,hcDAF12 agonist
Cn1c(=O)cc(SCC(=O)N2CCN(C3CCCCC3)CC2)c2ccccc21,7.3,0,0,0,0,0
O=C(NCc1ccccn1)c1ccc(Cl)s1,0,0,0,0,0,0
Cc1cc(C)n(C(=O)Cn2nc(C)c(Cl)c2C)n1,4.5,0,0,0,0,0
CC(=O)[C@H]1CC[C@H]2[C@@H]3C[C@H](C)C4=CC(=O)CC[C@]4(C)[C@H]3[C@@H](O)C[C@]12C,0,0,0,0,0,0
N/C(=N\OC(=O)c1ccccc1)c1ccccn1,0,0,0,0,0,0
CCOC(=O)c1ccc(NC(=O)CCC2COc3ccccc3O2)cc1 (centres undefined),0,0,0,0,0,0
CCOC(=O)c1cnc(SCC(C)C)nc1N,0,0,11,0,0,0
Cc1cccc(C)c1-n1nnnc1C(C)(C)N1CCN(N=O)CC1,0,0,0,0,0,0
Cc1noc(C(=O)Nc2ccc(F)c(Cl)c2)c1Cl,0,0,0,0,0,0
Cc1cc(C(=O)COC(=O)c2n[nH]c3ccccc23)c(C)n1C,0,4.5,17,0,1.2,8.1
COc1ccc(/C=N\NC(=O)c2ccc([N+](=O)[O-])c(C)c2)cc1COc1ccccc1C(N)=O,0,0,0,0,0,0
N#Cc1ccc(S(=O)(=O)N2CCCc3nc(-c4ccc(F)cc4)ccc32)cc1,-,0,0,0,1.7,0
CCn1c(SCC(=O)OC(C)C)nnc1-c1ccccc1OC,0,0,0,0,1.1,0
O=C(CNC(=O)c1cccc(OC(F)F)c1)Nc1ccc(Cl)cc1,0,0,0,0,0,0
CC(C)c1ccc(OCC(=O)N2CCCCCC2)c(Br)c1,0,0,11,0,0,0
CCN(CC)CCOC(=O)c1ccc(N)cc1,0,0,0,0,0,0
COc1ccc(N=Cc2ccccc2O)cc1,0,0,0,0,0,0
CN(C)C(=O)Cn1c(SCC(=O)NCc2ccc3c(c2)OCO3)nc2ccccc21,0,0,0,0,0,0
Cc1cccc2cc(CN(CCCO)C(=O)Nc3cccc(Cl)c3)c(=O)[nH]c12,0,0,0,0,0,0
COCCn1c(C)cc(C(=O)CSc2nc3ccccc3c(=O)[nH]2)c1C,6.5,0,0,0,0,0
CCC(C)Sc1cc(-c2nc3ccccn3c2NC2CCCCC2)ccc1OC (centres undefined),0,0,0,0,0,0
COC(=O)c1ccc(NC(=O)CSc2ccccc2)cc1,7.4,0,0,0,0,0
C[C@@H](c1ccccc1)N1C[C@@H](COCc2ccccc2)Oc2cc(N3CCC[C@H]3C(N)=O)ccc2S1(=O)=O,-,0,0,0,4.2,0
CCC(C)NS(=O)(=O)c1ccc(NC(=O)c2cccs2)cc1 (centres undefined),0,0,0,0,0,0
COC(=O)[C@]12CCCCC=C1N(Cc1ccc3c(c1)OCO3)C(=O)[C@H](CC(=O)NCC1CCCCC1)C2,-,4.1,0,0,0,0
SMILES,DAX1 inh-1,DAX1 inh-2,hgDAF-12 ag,SMARCA2 act,ssDAF12 agonist,hcDAF12 agonist
CC(=O)c1cccc(NC(=S)Nc2cccc3ccccc23)c1,0,0,0,0,0,0
COc1ccc(C(C#N)=C2C=CC(=NO)C=C2)cc1,0,0,0,0,1.3,0
O=c1c2cc(NC(=S)N3CCCCC3)ccc2nc2n1CCCCC2,0,0,0,0,1.1,0
O=C(Cc1cccs1)NCc1cccs1,0,-,-,-,-,-
O=C(Cc1ccccc1[N+](=O)[O-])NCc1ccncc1,0,0,0,0,1.1,0
COc1ccc2c(c1)c(=O)oc1cc(O)ccc12,4.7,0,0,0,0,0
CCOC(=O)c1ccc2nc(NC(=O)c3cccs3)sc2c1,4.8,0,12.4,0,0,0
